In PubChem BioAssay AID652154 (Broad Institute, 2013) one finds inhibition data, which are given here for 65 molecules.

Values joined by “and” are separate entries in the source; they are usually repeats but may differ in a detail not shown here. Identical values can stand only once. Among all 360,000 compounds or so, about 4,200 (1.2%) were called active.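 How the source made its calls: active means mean replicate inhibition at least 60% with every replicate also reaching 60%; inconclusive means only one of the two criteria is met; inactive means mean below 60% and not all replicates reaching 60%.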 Only a selection was taken, and actives are over-represented in it overall. Some structures have more than one record in an assay (separate samples or runs), and their calls can disagree.

The assay in a line: inhibitors of PAX8-driven TPO luciferase reporter, primary screen, RMG-I cells, single concentration (AID 652154).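 Further: luciferase light reporting Pax8 driven TPO promoter activity; plate controls were median of neutral control wells for no effect and mitoxantrone controls for full effect.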 Conditions: SteadyGlo, 24 h, at 12.6 µM, stronger effect = higher value.
On to `O=C(C[C@@H]1CC[C@@H]2[C@H](COC[C@@H](O)CN2Cc2cc(F)cc(F)c2)O1)NCc1cccc(F)c1`, for which the inhibition is 16% (inactive). With `CCOC(=O)c1c(C)[nH]c(C(=O)OCC(=O)c2ccc(OC)cc2OC)c1C` the figure was -7.09% (inactive); with `COC(=O)[C@@]1(Cc2ccc(OC)cc2)[C@H]2c3cc(C(=O)N4CCCC4)n(Cc4ccc(OC(F)(F)F)cc4)c3C[C@H]2CN1C(=O)c1ccccc1`, 77% (active).

For the molecule `COc1ccc(CN(C)C[C@@H]2OCCCC[C@@H](C)Oc3ccc(NC(=O)Nc4ccc(C(F)(F)F)cc4)cc3C(=O)N([C@H](C)CO)C[C@H]2C)cc1`, the inhibition was -16.7% (inactive).

With `COc1ccccc1-c1cn(CC[C@H]2CC[C@@H](NC(=O)Cc3ccccn3)[C@@H](CO)O2)nn1`, the inhibition was -1.82% (inactive). With `C[C@@H]1CN([C@@H](C)CO)S(=O)(=O)c2ccc(-c3cccc(C(=O)N(C)C)c3)cc2O[C@@H]1CN(C)C` the figure was -0.377% (inactive); with `CN(C)C(=O)c1cccc(-c2ccc([C@H]3[C@H](CO)N4C(=O)CN(C(=O)C5CCCCC5)C[C@@H]34)cc2)c1`, -1.57% (inactive).

As to `COc1ccccc1-c1ccc2c(c1)O[C@H](CN(C)C(=O)c1cccnc1)[C@@H](C)CN([C@H](C)CO)S2(=O)=O`, the inhibition is 15% (inactive).

For the molecule `Cc1noc(C)c1S(=O)(=O)Nc1ccc2c(c1)CC(=O)N([C@@H](C)CO)C[C@@H](C)[C@@H](CN(C)C(=O)Nc1ccc(C(F)(F)F)cc1)O2`, the inhibition was 4.57% (inactive). With `O=C(C[C@@H]1C[C@@H]2c3cc(NC(=O)NC4CCCC4)ccc3O[C@@H]2[C@H](CO)O1)NCC(F)(F)F` the figure was -19.4% (inactive); with `O=C1NC(c2cc3c(cc2Cl)OCO3)Oc2ccccc21` (stereo not given), -6.52% (inactive). The same measure for `Cc1ccc(S(=O)(=O)N(C)C[C@H]2OCCCC[C@H](C)Oc3ccc(N(C)C)cc3C(=O)N([C@H](C)CO)C[C@@H]2C)cc1`: 32% (inactive). The same measure for `Cc1noc(C)c1S(=O)(=O)Nc1ccc2c(c1)C(=O)N([C@H](C)CO)C[C@@H](C)[C@H](CN(C)C(=O)NC(C)C)OCCCC[C@@H](C)O2`: 16.4% (inactive); for `CC(C)NC(=O)N(C)C[C@H]1OCCCC[C@H](C)Oc2ccc(NC(=O)Nc3ccc(C(F)(F)F)cc3)cc2C(=O)N([C@H](C)CO)C[C@@H]1C`: 93.7% (active); for `C[C@H]1CN([C@@H](C)CO)C(=O)c2cccc(NS(=O)(=O)c3ccc(Cl)cc3)c2O[C@H]1CN(C)Cc1ccc2c(c1)OCO2`: 4.78% (inactive). For `C[C@@H]1CN([C@@H](C)CO)C(=O)Cc2cc(NS(=O)(=O)c3ccc(Cl)cc3)ccc2O[C@H]1CN(C)Cc1ccc(C(F)(F)F)cc1`, the inhibition is 84.5% (active).

For the molecule `COc1cc2ccccc2cc1C(=O)Nc1ccccc1C`, the inhibition was -95.1% (inactive). The same measure for `Cc1sc2ccccc2c1CNC[C@H]1O[C@@H](n2ccc(=O)[nH]c2=O)[C@H](O)[C@@H]1O`: 3.61% (inactive). The same measure for `C[C@@H]1CN([C@H](C)CO)S(=O)(=O)c2ccc(C#Cc3ccccc3F)cc2O[C@@H]1CN(C)C(=O)c1ccc2c(c1)OCO2`: 73.7% (active); for `Cc1ccccc1S(=O)(=O)N1CC(=O)N2[C@H](CO)[C@H](c3ccc(C#CC4CC4)cc3)[C@@H]2C1`: -7.36% (inactive); for `COc1ccc(CNC(=O)CN2C(=O)c3ccccc3S2(=O)=O)cc1`: 75.6% (active). As to `CN1C(=O)c2cc(NC(=O)c3cscn3)ccc2OC[C@@H]2O[C@H](CC(=O)N3CCCCC3)CC[C@H]21`, the inhibition was -16.1% (inactive). With `CCCNC(=O)C[C@H]1CC[C@H]2[C@@H](COc3ccc(NC(=O)Nc4c(C)noc4C)cc3C(=O)N2C)O1` the figure was -6.6% (inactive); with `Cc1cccc2sc(N(CCCN(C)C)C(=O)CCS(=O)(=O)c3ccccc3)nc12`, 95.4% (active). For `CC(C)c1cc(C(=O)N/N=C/C(Br)=C/c2ccccc2)n[nH]1`, the inhibition was 74.5% (active).

Take `C[C@@H]1CCCCO[C@@H](CN(C)Cc2ccncc2)[C@@H](C)CN([C@@H](C)CO)C(=O)c2cc(NC(=O)Nc3ccc(F)cc3)ccc2O1`: the inhibition is -6.16% (inactive). Regarding `COc1cc(OC)c(C(=O)Nc2ccccc2-c2ccccc2)cc1OC`, the inhibition is -10.7% (inactive). The same measure for `C[C@H](CO)N1C[C@H](C)[C@@H](CN(C)C(=O)c2cnccn2)Oc2ncc(-c3ccccc3F)cc2C1=O`: 2.74% (inactive); for `O=S(=O)(c1ccccc1)N1C[C@@H]2[C@H](c3ccccc31)[C@H](CO)N2Cc1ccccn1`: 19.7% (inactive); for `C[C@@H]1CN([C@H](C)CO)S(=O)(=O)c2ccc(C3=CCCC3)cc2O[C@H]1CN(C)C(=O)Nc1ccc2c(c1)OCO2`: 8.58% (inactive).

On to `CCS(=O)(=O)Nc1ccc2c(c1)C(=O)N(C)[C@H]1CC[C@H](CC(=O)N[C@@H]3CCN(Cc4ccccc4)C3)O[C@H]1CO2`, for which the inhibition was -7.99% (inactive). `CCC(=O)Nc1ccc2c(c1)nc(CCN1CCN(c3ccccn3)CC1)n2C`: the inhibition was -3.44% (inactive). The same measure for `C[C@@H]1CCCCO[C@H](CN(C)S(=O)(=O)c2ccc(F)cc2)[C@H](C)CN([C@@H](C)CO)C(=O)c2cc(NS(=O)(=O)c3ccccc3)ccc2O1`: 3.05% (inactive); for `CO[C@@H]1CN(C)C(=O)c2cc(NS(C)(=O)=O)ccc2OC[C@H](C)N(C(=O)C2CC2)C[C@@H]1C`: -16.6% (inactive); for `CC(C)NC(=O)Nc1ccc2c(c1)C(=O)N([C@@H](C)CO)C[C@@H](C)[C@H](CN(C)Cc1ccc(C(=O)O)cc1)O2`: -28.1% (inactive). In the case of `CCC(=O)c1ccc(OC(=O)/C=C/c2cc(OC)c(OC)c(OC)c2)cc1`, the inhibition is -5.71% (inactive). As to `O=C(c1ccncc1)N1C[C@@H]2[C@H](c3ccccc31)[C@H](CO)N2C(=O)c1ccncc1`, the inhibition is -12.9% (inactive). With `O=C(Nc1cccc(NC(=O)c2ccccc2[N+](=O)[O-])c1)c1ccccc1Cl` the figure was -26.3% (inactive); with `CN(C)C(=O)[C@@H]1[C@@H](CO)[C@@H]2Cn3c(cccc3=O)[C@@H]2N1C(=O)C1CCC1`, -6.21% (inactive). With `C=CCn1c(C)cc(C2=NNC(=NCC)SC2)c1C` the figure was 107% (active). With `C[C@@H]1CCCCO[C@H](CN(C)C(=O)c2ccccc2)[C@H](C)CN([C@H](C)CO)C(=O)c2cc(N(C)C)ccc2O1` the figure was 12.7% (inactive); with `N#Cc1cccc(-c2ccc([C@H]3[C@@H](CO)N4CCCCN(C(=O)Nc5ccccc5)C[C@H]34)cc2)c1`, -12.5% (inactive); with `O=S(=O)(c1ccc(F)cc1)N1CCCCN2[C@H](C1)[C@H](c1ccc(C3=CCCCC3)cc1)[C@@H]2CO`, 16.3% (inactive). With `Cc1noc(/C=C/c2ccco2)c1S(=O)(=O)N1CCC(C(=O)Nc2ccc(Cl)cn2)CC1`, the inhibition is 74.4% (active). With `C[C@@H]1CCCCO[C@H](CN(C)C(=O)C2CCCCC2)[C@@H](C)CN([C@@H](C)CO)C(=O)c2cc(NC(=O)Nc3ccccc3)ccc2O1` the figure was 80.3% (active); with `C[C@@H]1CN([C@H](C)CO)C(=O)c2cc(NC(=O)CCCN(C)C)ccc2O[C@@H](C)CCCCO[C@H]1CN(C)CC1CCCCC1`, -3.49% (inactive). With `CC(=O)NC[C@H]1[C@H](c2ccc(C3=CCCCC3)cc2)[C@@H](CO)N1C(=O)NC(C)C` the figure was -0.865% (inactive); with `Cc1cccc(CS(=O)(=O)c2ncc(Cl)c(C(=O)Nc3ccc(F)cc3)n2)c1`, 96.3% (active); with `COCC(=O)N(C)C[C@@H]1Oc2cc(C#Cc3cccnc3)ccc2S(=O)(=O)N([C@H](C)CO)C[C@H]1C`, 6.54% (inactive). Consider `C[C@H](CO)N1C[C@H](C)[C@@H](CN(C)C(=O)Nc2ccc3c(c2)OCO3)Oc2ccc(NC(=O)NC3CCCCC3)cc2CC1=O`, for which the inhibition was -23.2% (inactive). With `COCC#Cc1ccc2c(c1)O[C@@H](CN(C)Cc1cccnc1)[C@@H](C)CN([C@H](C)CO)S2(=O)=O`, the inhibition was -14.2% (inactive).

As for `COc1ccc2c3c([nH]c2c1)[C@H](CO)N(C(=O)Nc1ccc(F)cc1)CC31CCN(CC2CCOCC2)CC1`, the inhibition is 27.1% (inactive).

Turning to `COc1ccc(S(=O)(=O)Nc2ccc3c(c2)C(=O)N([C@H](C)CO)C[C@@H](C)[C@H](CN(C)S(=O)(=O)c2ccc(Cl)cc2)OCCCC[C@@H](C)O3)cc1`, the inhibition was 55.8% (inactive). The same measure for `Cc1ccc2nc(-c3ccc(Br)cc3)cn2c1`: 92.9% (active). The same measure for `C[C@H](CO)N1C[C@H](C)[C@H](CN(C)Cc2ccncc2)Oc2ccc(NS(=O)(=O)c3ccc(F)cc3)cc2CC1=O`: 6.06% (inactive). The same measure for `Cc1ccccc1S(=O)(=O)NCC[C@@H]1CC[C@H](NC(=O)C2CCC2)[C@@H](CO)O1`: 6.58% (inactive); for `CCCC#Cc1ccc([C@H]2[C@@H](CO)N3CCCCN(S(=O)(=O)CC)C[C@H]23)cc1`: 6.07% (inactive); for `CCCN1C[C@@H](C)[C@@H](OC)CN(C)C(=O)c2ccc(NC(=O)c3ccc(F)cc3)cc2OC[C@@H]1C`: -1.32% (inactive). With `C[C@H]1CN([C@@H](C)CO)S(=O)(=O)c2ccc(C#CCN(C)C)cc2O[C@H]1CN(C)C(=O)c1ccccc1F`, the inhibition is -3.76% (inactive).

Turning to `C/C=C/c1ccc([C@H]2[C@@H](C#N)N(C(=O)CN3CCOCC3)[C@@H]2CO)cc1`, the inhibition is -6.35% (inactive). For the molecule `C[C@@H]1CN([C@@H](C)CO)C(=O)c2c(c3ccccc3n2C)-c2ccccc2CO[C@@H]1CN(C)S(=O)(=O)c1cccs1`, the inhibition is 12.1% (inactive). With `COCCSc1nnc(NC(=O)CCS(=O)(=O)Cc2ccccc2)s1` the figure was 65.7% (active). The same measure for `O=S(=O)(NCc1ccccn1)c1ccc(Br)s1`: -3.1% (inactive); for `Cn1cnc(S(=O)(=O)N2C[C@@H]3N[C@H](C2)C3c2ccc(-c3ccccc3F)cc2)c1` (stereo not given in full): 77.5% (active) and 26.1% (inactive); for `Cn1cnc(S(=O)(=O)N2C[C@@H]3N[C@H](C2)C3c2ccc(/C=C/c3ccccc3)cc2)c1` (stereo not given in full): -2.85% (inactive) and -1.61% (inactive).

The inhibition is the drop in the measured response relative to a control, in per cent.
